ROC1-CUL1 inh: blocks human RBX1-Cullin-1 di-ubiquitin formation; P62877+Q13616; in vitro K48 di-Ub FRET, acceptor:donor ratio, 45 min; inhibition, % at 10 µM; hit rate 0.6% among 140,000; AID 1347404; in the data active = inhibition above about 25%
Target sequence (P62877 whole entry, looked up): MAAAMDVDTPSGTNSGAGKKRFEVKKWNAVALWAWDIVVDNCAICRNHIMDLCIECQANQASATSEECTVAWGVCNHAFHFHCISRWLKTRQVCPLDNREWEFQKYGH
Target sequence (Q13616 whole entry, looked up): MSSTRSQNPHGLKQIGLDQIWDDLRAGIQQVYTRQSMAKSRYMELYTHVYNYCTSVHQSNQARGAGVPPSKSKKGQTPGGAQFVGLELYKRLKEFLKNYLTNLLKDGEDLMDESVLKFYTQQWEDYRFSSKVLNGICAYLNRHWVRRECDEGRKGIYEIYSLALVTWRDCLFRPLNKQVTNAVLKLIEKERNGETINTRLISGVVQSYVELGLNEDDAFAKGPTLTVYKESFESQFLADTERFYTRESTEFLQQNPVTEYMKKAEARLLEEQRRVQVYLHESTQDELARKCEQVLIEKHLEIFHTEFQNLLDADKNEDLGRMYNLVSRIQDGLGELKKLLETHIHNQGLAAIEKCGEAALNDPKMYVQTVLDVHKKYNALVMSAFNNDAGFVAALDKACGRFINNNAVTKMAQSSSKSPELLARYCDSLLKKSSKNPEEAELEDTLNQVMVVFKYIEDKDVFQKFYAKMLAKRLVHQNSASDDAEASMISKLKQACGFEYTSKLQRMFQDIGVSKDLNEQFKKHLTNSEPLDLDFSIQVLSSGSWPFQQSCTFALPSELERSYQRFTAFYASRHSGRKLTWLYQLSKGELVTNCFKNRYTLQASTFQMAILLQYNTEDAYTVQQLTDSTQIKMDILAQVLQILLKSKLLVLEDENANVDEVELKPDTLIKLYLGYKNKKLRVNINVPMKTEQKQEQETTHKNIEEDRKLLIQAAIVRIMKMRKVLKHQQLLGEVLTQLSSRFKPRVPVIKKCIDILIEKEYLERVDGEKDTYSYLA
Each line names hits and unclear results; the compound was inactive in the other large screens. The full list was thinned out, with hits kept by preference.

Cc1ccn(CCC(=O)N(Cc2ccncc2)Cc2cccc(OCCc3ccc(F)cc3)c2)n1	none
Cc1ccc(S(=O)(=O)C(F)F)cc1	none
O=S(=O)(O)c1ccc2c(S(=O)(=O)O)cccc2c1	none
Cc1ccc([C@@H]2Nc3c(ccc(C(=O)O)c3C)[C@@H]3C=CC[C@@H]32)cc1	ROC1-CUL1 inh 97.2
CC1=C(C#N)C(=O)N(CC(C)C)C(=O)/C1=C/c1ccc(-c2ccc(Cl)cc2)o1	none
Cc1c(Cl)cccc1N1C(=O)/C(=C/c2cccn2-c2cccc(C(=O)O)c2)C(=O)NC1=S	ROC1-CUL1 inh 101
O=C1NN(c2cccc(Cl)c2)C(=O)/C1=C/c1ccc(O)cc1	none
O=S1(=O)c2cccc3cccc(c23)N1Cc1ccc(Cl)c(Cl)c1	none
O=C(Nc1ccc2nc(SCC(=O)N3CCCC3)sc2c1)c1cccc(Cl)c1	none
O=C1NC(=Nc2ccccc2Cl)S/C1=C\c1ccc(-c2ccc(Cl)cc2)o1	none
CCOC(=O)c1ccc2c(c1)sc1nc(-c3ccccc3)cn12	none
c1ccc2c(c1)ccc1nsnc12	none
Cc1cc(=O)oc2cc(OCC(=O)NC(C(=O)O)C(C)C)ccc12 (centres undefined)	none
Cc1cccc(N=C2CC(=O)Oc3ccccc32)c1	none
O=C(NN1C(=O)/C(=C/c2ccc(Cl)cc2Cl)SC1=S)c1ccccc1Cl	none
O=C1C(=O)N(c2ccccn2)C(c2ccccc2Cl)C1C(=O)c1ccccc1 (centres undefined)	ROC1-CUL1 inh 29
O=C1Oc2ccccc2C(=O)C1C(=O)c1ccccc1 (centres undefined)	none
CC1=NN(c2ccc(Cl)c(Cl)c2)C(=O)/C1=C/c1ccc(C)cc1	none
COc1ccc2[nH]c3c(c2c1)CCNC3c1ccccc1Cl (centres undefined)	none
O=C1NN(c2ccc(Cl)cc2)C(=O)/C1=C/c1ccc2c(c1)OCO2	none
O=C(N/N=C/c1ccc(Br)cc1)c1ccccc1[N+](=O)[O-]	none
COc1cccc(OCc2nc(C(=O)NC(C)c3nc(C)sc3C)co2)c1 (centres undefined)	none
N=C1CC(=O)NC(SCC(=O)O)=N1	none
CCSc1cnn(-c2ccccc2)c(=O)c1SCC	none
COC(=O)C1CS(=O)(=O)CCC1=O (centres undefined)	none
Cc1c(Cc2ccccc2)c(NC2CCCCC2)n2c(nc3ccccc32)c1C#N	none
Cn1nccc1C(=O)NC(C)(C)CC(C)(C)C	none
CCc1cccc(C)c1NS(=O)(=O)c1cc2[nH]c(=O)c(=O)[nH]c2cc1C	ROC1-CUL1 inh 44
COc1ccc(NC(=O)c2sc3nc4c(c(-c5ccc(C)o5)c3c2N)CCCC4)cc1	none
O=C1C(C=Nc2cc(C(F)(F)F)ccc2Cl)C(=O)N(C2CCCCC2)C(=O)N1C1CCCCC1	none
COc1ccc(/C=C/C(=O)Nc2ccc(C)c(Cl)c2)cc1OC	none
CC1=NN(c2ccc(C)cc2)C(=O)/C1=C\c1cccnc1	ROC1-CUL1 inh 82
c1ccc2c(c1)c(N1CCOCC1)nn1nnnc21	none
CCCCSc1nnc2c(n1)OC(c1ccccc1)N(C(C)=O)c1ccccc1-2 (centres undefined)	none
COc1ccc(OC)c(C2C3=C(CCCC3=O)N(c3cccc(C(F)(F)F)c3)C(=N)C2C#N)c1 (centres undefined)	none
O=C1C(=O)N(c2nccs2)C(c2ccc(Cl)cc2)C1C(=O)c1ccccc1 (centres undefined)	ROC1-CUL1 inh 64
CCOC(=O)c1c2c(n3ccccc13)C(=O)c1ccccc1C2=O	none
O=C1C2C(c3ccccc3)OC3(C(=O)c4ccccc4C3=O)C2C(=O)N1c1ccc(F)cc1 (centres undefined)	none
Cc1cc(C)cc(C(=O)N2CCN(Cc3ccco3)CC2)c1	none
O=[N+]([O-])c1ccsc1C1OCCO1	none
Cc1c(-c2ccc(O)c(O)c2)oc2ccccc2c1=O	ROC1-CUL1 inh 93
COc1cc(/C=C2\C(=O)NN(c3ccc(Br)cc3)C2=O)cc(OC)c1OC	none
CN1CCC2=NC(=S)C(C#N)=C(c3ccc(F)cc3)C2C1 (centres undefined)	ROC1-CUL1 inh 97
Cc1ccc2c(N)c(C(=O)Nc3ccc(OC(F)(F)F)cc3)sc2n1	none
Fc1ccccc1CNCC1CCNCC1	none
COc1ccc(N2C(=O)/C(=C\c3ccc(O)c(Br)c3)SC2=S)cc1	ROC1-CUL1 inh 42
CCOC(=O)C1(Cc2ccccc2)CCCN(C2CCN(Cc3ccccn3)CC2)C1 (centres undefined)	none
CCOc1cc(CNc2ccc(N3CCCC3)cc2)cc(Cl)c1OC	ROC1-CUL1 inh 63
Cc1ccccc1NC(=O)CN1C(=O)S/C(=C\c2ccc(-c3cc(C(=O)O)ccc3Cl)o2)C1=O	ROC1-CUL1 inh 28
CCN(CC)c1ccc(C=C2C(=O)N(c3ccccc3)C(=O)N(c3ccccc3)C2=O)cc1	none
CCc1ccc(N2NC(=O)/C(=C\c3cccs3)C2=O)cc1	none
CCc1n[nH]c(=S)n1/N=C/c1ccc(Cl)cc1	none
COc1ccc(N=C2NC(=O)/C(=C/c3ccc(OCc4cccc(C(=O)O)c4)c(OC)c3)S2)cc1	none
CCOc1ccc(CCN2C(=O)NC(=O)C3C2=NC(c2cccs2)=NC3(C(F)(F)F)C(F)(F)F)cc1OCC (centres undefined)	none
CC1(C)CCC(=O)C(CN2C(=O)c3ccccc3C2=O)C1=O (centres undefined)	none
C=CCc1ccc(OCc2nc3ccc(C)cc3[nH]2)cc1	none
CCc1ccc(N=C2NC(=O)/C(=C\c3cc(Cl)c(OCC#N)c(OC)c3)S2)cc1	none
Cn1c(=O)c2ncn(CC(=O)Nc3cc(C(C)(C)C)cc(Cl)c3O)c2n(C)c1=O	none
COc1ccc(Sc2ccccc2/C=N/O)cc1	none
COc1cc(/C=C2\C(=O)N(c3ccccc3Cl)N=C2C)cc(I)c1O	ROC1-CUL1 inh 78
CCOC(=O)c1c(NC(=O)c2c(F)cccc2F)sc(C)c1-c1cccc(Cl)c1	none
CC(=O)c1cnn(-c2cc(Oc3ccccc3F)nc(C)n2)c1C	none
Cc1ccc(-c2n[nH]c(=S)n2/N=C/C=C/c2ccco2)cc1	none
CCOc1ccc(/C=C2\C(=O)NC(=S)N(c3cccc(C)c3C)C2=O)cc1	none
Cc1ccc(N2C(=O)C(C(=O)Cc3ccccc3)C(=O)N(c3ccc(C)cc3)C2=S)cc1	none
COc1ccc(NCc2nnc(SCC(=O)Nc3sc4c(c3C#N)CCCC4)n2-c2ccc(C)cc2)cc1	none
CC1(C(=O)O)N[C@H](C(=O)O)Cc2c1[nH]c1ccccc21 (some centres undefined)	none
COc1ccc(OC)c(C(N)=O)c1N	none
Cc1noc(C)c1C(=O)Nc1sc2c(c1C(N)=O)CCCCCC2	none
COc1ccc(/C=C2\COc3ccccc3C2=O)cc1OC	none
CC(C)(C)c1ccc(-c2cc(C(=O)N/N=C/c3ccsc3)c3ccccc3n2)cc1	none
Cc1c(N=NC2C(=O)N(c3ccccc3)N=C2N)c(=O)n(-c2ccccc2)n1C (centres undefined)	none
COc1cc(/C=C2\C(=O)N(c3ccc(S(N)(=O)=O)cc3)N=C2C)cc(Br)c1OCC(C)C	none
COc1cc(N)c2nccc(C)c2c1OC	none
CCN=C1CC=CC=C(C(=O)/C=C/c2ccccc2C)C1=O	ROC1-CUL1 inh 73
COc1cc(/C=C2\SC(=Nc3ccccc3Cl)NC2=O)ccc1OCC(=O)O	none
COc1ccc(Cn2nnc3c2C(=O)c2nnn(Cc4ccc(OC)cc4)c2C3=O)cc1	ROC1-CUL1 inh 45
Nc1nonc1-c1nc2ccccc2n1CC(=O)Nc1ccccc1Cl	none
O=C1CCC(CCNCc2cc3c(cc2Cl)OCO3)N1Cc1cccc(OC(F)(F)F)c1 (centres undefined)	none
Nc1ccc(/C=C\c2ccc(-n3nc4ccc5c(S(=O)(=O)O)cccc5c4n3)cc2S(=O)(=O)O)c(S(=O)(=O)O)c1	ROC1-CUL1 inh 68
N#CC1=C(C(F)(F)F)CC(c2ccco2)=NC1=S	ROC1-CUL1 inh 91
CC(=O)c1cccc(NC(=O)c2ccc(Cl)c(S(=O)(=O)N3CCOCC3)c2)c1	ROC1-CUL1 inh 34
Nc1cnn(Cc2ccccc2Cl)c1	none

Bioassay records as filed in PubChem BioAssay.
